# Data: PubChem BioAssay AID504339 (National Center for Advancing Translational Sciences (NCATS), 2011)
# The campaign covered roughly 390,000 compounds. About 17,000 (4.4%) were called active. Where a call stands in place of a potency, no number is given. Not shown: some 8% with an inconclusive outcome. This is one part of a sample in which actives are shown more often than they occur. Calls come from the whole dose curve; as a rule, active = well fitted inhibition curve with a large enough effect; inconclusive = small, poorly fitted or top-dose-only effect; inactive = no such curve, though single readings can be large or run the other way.
# Target: Lysine-specific demethylase 4A (Homo sapiens) (UniProt O75164)
# Assay: qHTS Assay for Inhibitors of JMJD2A-Tudor Domain; note: nearly all actives have a fitted effect of over 50% in size
# Details: AlphaScreen JMJD2A-Tudor / H3K4me3 peptide binding; series mostly up to 114 µM
# Potency is the fitted concentration of half-maximal effect.
# Lysine-specific demethylase 4A (Homo sapiens), sequence (O75164 whole entry, looked up, the tested form may be a part): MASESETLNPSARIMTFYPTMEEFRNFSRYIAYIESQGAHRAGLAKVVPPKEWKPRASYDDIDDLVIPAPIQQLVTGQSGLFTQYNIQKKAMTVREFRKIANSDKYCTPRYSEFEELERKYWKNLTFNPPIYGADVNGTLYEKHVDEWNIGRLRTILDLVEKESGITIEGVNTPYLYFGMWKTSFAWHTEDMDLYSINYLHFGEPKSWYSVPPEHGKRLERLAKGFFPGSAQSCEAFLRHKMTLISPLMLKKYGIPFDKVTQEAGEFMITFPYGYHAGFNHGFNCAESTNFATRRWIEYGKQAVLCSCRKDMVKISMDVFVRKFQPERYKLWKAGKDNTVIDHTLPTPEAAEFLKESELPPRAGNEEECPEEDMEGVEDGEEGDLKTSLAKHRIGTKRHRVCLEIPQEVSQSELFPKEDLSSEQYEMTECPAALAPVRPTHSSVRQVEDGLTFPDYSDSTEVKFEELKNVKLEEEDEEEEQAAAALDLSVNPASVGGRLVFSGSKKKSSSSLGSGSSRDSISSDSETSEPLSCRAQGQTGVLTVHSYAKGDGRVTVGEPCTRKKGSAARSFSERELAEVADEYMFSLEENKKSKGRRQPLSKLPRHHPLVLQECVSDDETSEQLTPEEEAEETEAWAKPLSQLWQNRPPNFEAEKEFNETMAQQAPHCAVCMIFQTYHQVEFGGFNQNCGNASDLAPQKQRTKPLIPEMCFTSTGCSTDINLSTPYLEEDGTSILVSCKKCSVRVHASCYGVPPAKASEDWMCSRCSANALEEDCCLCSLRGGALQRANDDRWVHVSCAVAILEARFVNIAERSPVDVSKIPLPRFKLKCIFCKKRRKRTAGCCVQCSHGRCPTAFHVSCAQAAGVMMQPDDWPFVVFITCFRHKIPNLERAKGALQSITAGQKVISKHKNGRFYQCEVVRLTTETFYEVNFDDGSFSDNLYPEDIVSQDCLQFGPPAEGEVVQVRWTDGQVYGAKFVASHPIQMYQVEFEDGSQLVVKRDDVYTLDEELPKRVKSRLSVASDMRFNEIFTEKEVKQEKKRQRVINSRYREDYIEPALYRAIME
row,Compound,Potency
1,O=C1c2ccccc2C2=Nc3ccccc3SC(c3ccccc3F)C12 (configuration not stated),14.1 µM (active)
2,CCOC(=O)C1C(=O)NCC1c1ccccc1 (configuration not stated),inactive
3,O=C(OC12CC3CC(CC(C3)C1)C2)c1ccc(NCc2cc(O)ccc2O)cc1,56.2 µM (active)
4,Cc1cc(C)nc(Nc2n[nH]c(-c3ccccc3N)n2)n1,2.24 µM (active)
5,O=C(c1ccco1)N(Cc1cccs1)c1ccc(O)cc1,inactive
6,Cc1ccc(OCC(=O)Oc2ccccc2[N+](=O)[O-])cc1,inactive
7,Cc1nn(C)cc1C(=O)NNC(=S)Nc1ccc(Cl)cc1,inactive
8,NNc1nc2c(Cl)cccc2s1,63.1 µM (active)
9,Cc1ccc(NC(=O)CN2C(=O)C(c3ccc(F)cc3)=NC23CCCCCC3)c(C)c1,inactive
10,CC(O)c1ccc(OCCN(C)c2ccccn2)cc1 (configuration not stated),inactive
11,COc1cccc(/C=N/Nc2ccc(S(=O)(=O)Nc3ccccc3C(=O)O)cc2[N+](=O)[O-])c1O,44.7 µM (active)
12,Cc1ccc(NC(=O)Cn2nnc3sc4c(c3c2=O)CCC(C)C4)cc1 (configuration not stated),inactive
13,Cc1cnc(NC(=O)Cn2cnc3c2c(=O)n(C)c(=O)n3C)s1,inactive
14,CCOc1ccccc1CNC(=O)c1cnc2c(-c3ccc(OCC)c(OCC)c3)c(C)nn2c1C,inactive
15,O=C(COc1ccccc1)NCc1ccc2c(c1)CCN2C(=O)c1ccc(F)cc1,inactive
16,CN(C(=O)c1ccccn1)c1nnc(-c2ccccn2)s1,inactive
17,O=S(=O)(c1ccc(Cl)cc1)c1nnn2c1nc(NC1CCCC1)c1sccc12,inactive
18,CCOC(=O)c1c(NC(=O)c2cc(CC)on2)sc(C(C)=O)c1C,inactive
19,Fc1ccc(-c2nc(Nc3cccc(Cl)c3)nc3c2COc2ccccc2-3)cc1,inactive
20,O=C(c1ccc2c(=O)n(Cc3ccco3)c(=S)[nH]c2c1)N1CCCC1,inactive
21,O=C(NCCc1ccccc1)c1cnc2sc(N3CCCC3)nn2c1=O,inactive
22,O=C(CCCCCn1c(=O)[nH]c2ccccc2c1=O)NCCc1c[nH]c2ccccc12,inactive
23,CCOC(=O)COc1cc(OCC(=O)OCC)c2c(=O)cc(-c3ccccc3)oc2c1,inactive
24,Cc1ccc(CCNC(=O)c2ccc3c(c2)N(Cc2cc(C)ccc2C)C(=O)c2ccccc2S3=O)cc1 (configuration not stated),inactive
25,COc1cc(OC)c(C(=O)Nc2ccc(N(C)C)cc2)cc1OC,79.4 µM (active)

row,Compound,Potency
1,COc1cccc(CN2CCNC(=O)C2CC(=O)N(C)CCc2ccccn2)c1 (configuration not stated),inactive
2,Cc1ccc2[nH]c3c(=O)n(CC(=O)NC(C)C)ncc3c2c1,inactive
3,Cc1ccc(CN2C(=O)N/C(=C/c3cc(C)n(-c4ccccn4)c3C)C2=O)cc1,inactive
4,COC(=O)c1ccc(-c2nc3cc(NC(C)=O)ccc3o2)cc1,inactive
5,CCc1ccccc1NC(=O)N1CCN(C(=O)c2nsc3ccccc23)CC1,inactive
6,CCOC(=O)C1CCCN(C(=O)c2ccc3c(c2)sc2nc(-c4ccc(CC)cc4)cn23)C1 (configuration not stated),inactive
7,Cc1cc2nc(-c3ccc(NC(=O)c4cc5ccccc5o4)cc3)oc2cc1C,inactive
8,CCc1ccccc1NC(=O)CSc1nc(C)c(C(=O)Nc2ccccc2)c(-c2ccc(Cl)cc2)c1C#N,inactive
9,O=C(COc1ccc(Cl)cc1)Nc1ccccc1OCc1cc(=O)n2ccccc2n1,inactive
10,COc1ccc(-n2cnc3cc(NCc4ccco4)ccc32)cc1,50.1 µM (active)
11,Cc1ccc(N2CCN(c3ccc(C)cc3)C2c2ccccn2)cc1,25.1 µM (active)
12,Nc1nc(SCc2ccc([N+](=O)[O-])cc2)c2ncn(C3OC(CO)C(O)C3O)c2n1 (configuration not stated),inactive
13,CCCNC(=O)C(CC)n1nc(CC)n2c(cc3oc(C)cc32)c1=O (configuration not stated),inactive
14,Cc1ccc(C)c(N2CCN(c3ccc4cc(S(=O)(=O)N5CCC(C)CC5)ccc4n3)CC2)c1,inactive
15,Cc1cc(C(=O)N/N=C/c2cc([N+](=O)[O-])cc(C)c2O)n[nH]1,44.7 µM (active)
16,O=C(Cn1cncn1)N/N=C/c1c2ccccc2cc2ccccc12,inactive
17,Cc1ccc(NC(=O)NC(C)c2c(-n3cccc3)sc(C)c2C)c(C)c1 (configuration not stated),inactive
18,O=C(CN1C(=O)c2cccc3cccc(c23)C1=O)N1CCCCC1,inactive
19,Cc1cc(C=O)c(C)n1-c1ccc(NC2CCCCC2)c([N+](=O)[O-])c1,17.8 µM (active)
20,N#Cc1ccc(OC2=NS(=O)(=O)c3ccccc32)cc1,inactive
21,CCOc1ccc(-n2c(O)c(/C=N/Nc3nnc(C)c(=O)[nH]3)c3ccccc3c2=O)cc1,28.2 µM (active)
22,CC(Oc1ccccc1[N+](=O)[O-])C(=O)N/N=C/c1ccoc1 (configuration not stated),inactive
23,Cc1ccccc1NC(=O)Cn1c(=O)n(CCc2ccccc2)c(=O)c2ccccc21,inactive
24,CCc1nnc(SCc2c(F)cccc2Cl)c2cc3sccc3n12,inactive
25,O=c1nc2s/c(=C\c3ccco3)c(=O)n2nc1Cc1ccccc1,50.1 µM (active)

row,Compound,Potency
1,O=C(O)C1OC(C(=O)O)C2C1C(F)(F)C2(F)F (configuration not stated),28.2 µM (active)
2,COc1cc(OC)cc(-c2nnc(SCC(=O)Nc3ccc(C(=O)O)cc3)s2)c1,inactive
3,CCOc1ccc(/C(O)=C2/C(=O)C(=O)N(Cc3cccnc3)C2c2ccc(N(C)C)cc2)c(C)c1 (configuration not stated),56.2 µM (active)
4,Cc1cc(C)cc(C(=O)NC2C(=O)N3C(C(=O)O)=C(CSc4nnc(C)s4)CSC23)c1 (configuration not stated),79.4 µM (active)
5,COc1cc(C)c(S(=O)(=O)N2CCOCC2)c(C)c1C,inactive
6,Fc1ccc(-c2nn(-c3ccccc3Cl)c3c2cnc2ccccc23)cc1,inactive
7,Cc1cccc(-n2c(=O)c3c(c4cc(C)ccc4n3C)n(CC(=O)Nc3ccccc3Cl)c2=O)c1,inactive
8,O=C(Cc1ccc(Cl)cc1)c1ccccc1,inactive
9,CCOC(=O)c1c(NC(=O)c2ccc(S(=O)(=O)N3CCCC(C)C3)cc2)sc2c1CCN(C(C)C)C2 (configuration not stated),inactive
10,Cc1cccc(C(=O)OC(C)CN2CCCC2)c1 (configuration not stated),inactive
11,O=C(CC(NCc1cccnc1)C(=O)O)Nc1ccc(O)cc1 (configuration not stated),25.1 µM (active)
12,OC(c1ccccc1)C(CN1CCOCC1)c1ccccc1 (configuration not stated),inactive
13,Cc1cccc(C(=O)NCCc2nc3ccccc3n2Cc2ccccc2Cl)c1,inactive
14,O=C(COc1ccc(/C=N/NS(=O)(=O)c2ccccc2)cc1)NCCc1ccccc1,inactive
15,CCc1ccc(Nc2n[n+](-c3ccccc3)c(-c3cccc(Cl)c3Cl)s2)cc1,56.2 µM (active)
16,CC(C)Sc1nc(N)nc2c1ncn2C1OC(CO)C(O)C1O (configuration not stated),inactive
17,Cc1ccc(-c2nc3ccccn3c2Nc2c(C)cccc2C)o1,50.1 µM (active)
18,COc1cc(/C=N/O)cc(Br)c1OS(=O)(=O)c1ccc(C)cc1,inactive
19,O=C(c1ccco1)n1nc(-c2ccc(Cl)cc2)nc1NCc1ccccc1,inactive
20,CCOC(=O)c1[nH]c(C)c(CCC(=O)NCc2ccccc2C)c1C,inactive
21,CCC(=O)c1ccc(OCC(O)Cn2nc(C)c(C(C)=O)c2C)cc1 (configuration not stated),inactive
22,Cc1ccc2nc(/C(C#N)=C/c3ccccc3F)[nH]c2c1,inactive
23,CC(C)CNc1ncnc2c1nnn2C,inactive
24,O=C(Nc1ccc(CN2CCOCC2)cc1)c1cc(Cl)ccc1Cl,inactive
25,COc1cccc(CNC(=O)C(NS(=O)(=O)c2ccc3nc(C)sc3c2)C(C)C)c1 (configuration not stated),inactive

row,Compound,Potency
1,COc1ccc(CNC(=O)C2CCCC2)cc1,inactive
2,CCc1ccccc1NC(=O)Cn1c(=O)n(-c2cccc(C)c2)c(=O)c2c1c1cc(OC)ccc1n2C,inactive
3,CN1CCN(CCCCOc2cccc3ccccc23)CC1,inactive
4,Cc1ccc(C(=O)NC2CCN(C#N)CC2)cc1,inactive
5,C/C=C(/C)C(=O)Nc1cccc(C2=NOC3(C2)C[C@@H](C(N)=O)N(C(=O)C2(C)CC2)C3)c1 (some centres not stated),inactive
6,ON=C1/C(=N\O)CC2(C/C1=N/O)OCCO2,28.2 µM (active)
7,Fc1ccc(Nc2nc(SCc3ccccc3Cl)nc3ccccc23)cc1,inactive
8,Cn1c(CC(=O)Nc2ccccc2)nnc1SCC(=O)c1ccccc1,inactive
9,O=C(COC(=O)C1CCCO1)Nc1nc(-c2ccc(F)cc2)cs1 (configuration not stated),inactive
10,O=C(NCC(c1ccco1)S(=O)(=O)c1cccs1)c1ccc(F)cc1 (configuration not stated),inactive
11,CCCCN=C1N/C(=C\c2ccco2)C(=O)N1c1ccccc1,inactive
12,Cc1ccc(Nc2c(-c3ccc(C)s3)nc3ccccn23)cc1,inactive
13,Cc1cc(C)c(/C=C/c2onc(C)c2S(=O)(=O)N2CCC(C(=O)Nc3ccc(Cl)cc3C)CC2)c(C)c1,inactive
14,CCc1c(C)sc(NC(=O)c2cccs2)c1C(N)=O,89.1 µM (active)
15,CCOc1ccc(CNC(=O)c2cccc(Nc3nc4ccccc4n4nnnc34)c2)cc1OC,inactive
16,CCOC(=O)N1CCc2c(sc3c2C(=O)NC(c2ccccc2F)N3)C1 (configuration not stated),inactive
17,CCCn1c(NCc2ccc(N(CC)CC)cc2)nc2ccccc21,39.8 µM (active)
18,CCOC(=O)c1cccc(NC(=O)C(Cc2ccccc2)NS(=O)(=O)c2cccc3nsnc23)c1 (configuration not stated),inactive
19,CCOCCn1ccc2c(OCC(=O)NCc3ccc(C)cc3)cccc2c1=O,inactive
20,Cc1ccc(-c2ccnc3[nH]n(-c4ccccc4)c(=O)c23)cc1,inactive
21,CCOc1ccc(CN2CCN(CCCc3ccccc3)C(CCO)C2)cc1 (configuration not stated),inactive
22,COc1ccc(NC(=O)CCCN2C(=O)CCn3nc(-c4cn(C)c5ccccc45)cc32)cc1OC,inactive
